{"source": "PubChem BioAssay (EPA / NIEHS)", "note": "Inconclusive results are not listed. Active and inactive are the calls of the source. How the source made its calls: active means hit-call score of the fitted dose curve at least 0.9, where 1 is the maximum; inconclusive means response in the unintended direction; inactive means score below 0.9. Peptide text beside a SMILES is read from it.", "data": [{"target": "Peroxisome proliferator-activated receptor gamma (Homo sapiens) (UniProt P37231)", "sequence (P37231 whole entry, looked up)": "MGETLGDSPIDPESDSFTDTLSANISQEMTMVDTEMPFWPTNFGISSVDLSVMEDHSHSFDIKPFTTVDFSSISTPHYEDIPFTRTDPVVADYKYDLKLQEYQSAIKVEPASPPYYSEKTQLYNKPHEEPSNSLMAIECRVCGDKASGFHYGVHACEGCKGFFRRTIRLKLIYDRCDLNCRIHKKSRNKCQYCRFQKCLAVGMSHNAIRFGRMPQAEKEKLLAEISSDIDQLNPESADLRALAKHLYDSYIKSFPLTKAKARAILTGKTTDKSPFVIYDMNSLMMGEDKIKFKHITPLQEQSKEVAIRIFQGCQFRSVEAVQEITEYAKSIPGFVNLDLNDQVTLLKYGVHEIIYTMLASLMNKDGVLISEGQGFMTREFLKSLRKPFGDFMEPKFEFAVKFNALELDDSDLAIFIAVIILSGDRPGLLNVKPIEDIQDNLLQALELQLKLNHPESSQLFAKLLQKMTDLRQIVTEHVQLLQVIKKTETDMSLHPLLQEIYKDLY", "test": "OT_PPARg_PPARgSRC1_0480: Odyssey Thera (OT) 8-hour Protein-Complementation Assay for Peroxisome Proliferator-activated Receptor Gamma / SRC-1 Co-activator (AID 2283387);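 further: nuclear to cytoplasmic split Venus YFP fluorescence ratio reporting PPARg SRC-1 interaction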", "method": "OT_PPARg_PPARgSRC1_0480 is a cell-based assay that uses HEK293T, a human kidney cell line, with measurements taken at 8 hours after chemical dosing in a 384-well plate.OT_PPARg_PPARgSRC1_0480 is one of one assay component(s) measured or calculated from the OT_PPARg_PPARgSRC1_0480 assay. It is designed to make measurements of protein fragment complementation, a form of binding reporter, as detected with fluorescence intensity signals by Protein-fragment Complementation technology.Data from the assay component OT_PPARg_PPARgSRC1_0480 was analyzed into 1 assay endpoint. This assay endpoint, OT_PPARg_PPARgSRC1_0480, was analyzed in the positive analysis fitting direction relative to DMSO as the negative control and baseline of activity. Using a type of binding reporter, measures of receptor for gain-of-signal activity can be used to understand the binding at the pathway-level as they relate to the gene PPARG. Furthermore, this assay endpoint can be referred to as a primary readout, because the performed assay has only produced 1 assay endpoint. To generalize the intended target to other relatable targets, this assay endpoint is annotated to the nuclear receptor intended target family, where the subfamily is non-steroidal.\nThe OT PPARg/SRC-1 assay assessed receptor-chemical interactions using a rapidly maturing, intensely fluorescent mutant of YFP known as Venus, rationally dissected into two separate fragments. The fragments were obtained as follows: first, fragments coding for YFP1 and YFP2 (corresponding to amino acid residues 1-158 and 159-239 of the full length YFP, respectively) were generated by oligonucleotide synthesis (Blue Heron Biotechnology), and then PCR mutagenesis was used to generate the mutant fragments IFP1 and IFP2. Fusion constructs were transfected into HEK293T cells with a (Gly4Ser)2 linker between the PPARg/SRC-1 and YFP fragment genes to facilitate complementation when interacting proteins bring fragments into close proximity. The construct is transiently transfected in HEK293T cells 48 hours prior to treatment with test compounds. Cells are seeded into optical quality 384-well poly-D-lysine coated plates in MEM alpha medium (Invitrogen) supplemented with 10 percent FBS (Gemini Bio-Products) 1 percent penicillin and 1 percent streptomycin, and grown in 37C incubator equilibrated to 5 percent CO2. Cells are allowed to adhere for 24 hours prior to treatment with compounds of interest or controls for 8 hours. Cells are fixed in 4 percent formaldehyde and stained with Draq5 (BioStatus) to identify cells and subcellular compartment boundaries prior to signal detection. 8 Images per well were acquired on an Evotec Opera at 2 wavelengths (488 and 635nm), and the ratio of fluorescence in the nucleus relative to fluorescence in the cytoplasm (N/C Ratio) in the 488nm channel was calculated for a minimum of 350 cells per image.", "values": [{"smiles": "CCCCNS(=O)(=O)c1ccc(C)cc1", "outcome": "inactive"}, {"smiles": "O=C(O)CCC(=O)O", "outcome": "inactive"}, {"smiles": "CCCCCCOc1ccc(N)cc1", "outcome": "inactive"}, {"smiles": "CCOC(=O)c1ccc(C)cc1", "outcome": "inactive"}, {"smiles": "N#Cc1ccc(C2CCCc3cncn32)cc1", "note": "(stereo not given)", "outcome": "inactive"}, {"smiles": "CCCCCCCOC(=O)c1ccc(O)cc1", "outcome": "inactive"}, {"smiles": "C=C[Si](OCCOC)(OCCOC)OCCOC", "outcome": "inactive"}, {"smiles": "O=C(O)c1ccc2c(c1)C(=O)OC2=O", "outcome": "inactive"}, {"smiles": "O=C(O)/C=C/c1ccccc1", "outcome": "inactive"}, {"smiles": "Oc1ccccc1Cc1ccccc1O", "outcome": "inactive"}, {"smiles": "CCCCNS(=O)(=O)c1ccccc1", "outcome": "inactive"}, {"smiles": "O=C(Nc1ccccc1)c1cc(Cl)ccc1O", "outcome": "inactive"}, {"smiles": "C=C[C@@]1(C)CC(=O)[C@]2(O)[C@@]3(C)[C@@H](O)CCC(C)(C)[C@@H]3[C@H](O)[C@H](OC(C)=O)[C@@]2(C)O1", "outcome": "inactive"}, {"smiles": "C1CNCCN1", "outcome": "inactive"}, {"smiles": "CC12CCC(CC1)C(C)(C)O2", "outcome": "inactive"}, {"smiles": "CCN1CN(CC)CN(CC)C1", "outcome": "inactive"}, {"smiles": "CCCCNC(=S)NCCCC", "outcome": "inactive"}, {"smiles": "CC(C)=CCCC(C)=CC#N", "outcome": "inactive"}, {"smiles": "CCc1occc(=O)c1O", "outcome": "inactive"}, {"smiles": "CCCCCCCCC(CO)CCCCCC", "note": "(stereo not given)", "outcome": "inactive"}, {"smiles": "COc1ccc(C(=O)c2ccccc2)c(O)c1", "outcome": "inactive"}, {"smiles": "CCCCCCCCCC[N+](C)(CCCCCCCCCC)CCC[Si](OC)(OC)OC", "outcome": "inactive"}, {"smiles": "O=C(OCCc1ccccc1)c1ccccc1", "outcome": "inactive"}, {"smiles": "O=c1c(O)c(-c2ccc(O)cc2O)oc2cc(O)cc(O)c12", "outcome": "inactive"}, {"smiles": "CC(C)(C)NC(=O)[C@H]1CC[C@H]2[C@@H]3CC[C@H]4NC(=O)C=C[C@]4(C)[C@H]3CC[C@]12C", "outcome": "inactive"}, {"smiles": "COC(=O)[C@H](Cc1ccccc1)NC(=O)[C@@H](N)CC(=O)O", "note": "(H-Asp-Phe-OMe)", "outcome": "inactive"}, {"smiles": "O=C(O)C1CCC(C(=O)O)CC1", "note": "(stereo not given)", "outcome": "inactive"}, {"smiles": "CCCCC/C=C\\C/C=C\\CCCCCCCC(=O)O", "AC50": "12.7 µM (active)"}, {"smiles": "CC(=O)OCc1ccccc1", "outcome": "inactive"}, {"smiles": "CCCCCCO", "outcome": "inactive"}, {"smiles": "Cc1c(C(=O)c2c[nH]n(C)c2=O)ccc(S(C)(=O)=O)c1C1=NOCC1", "outcome": "inactive"}, {"smiles": "CCOC(=O)C1=NOC(c2ccccc2)(c2ccccc2)C1", "outcome": "inactive"}, {"smiles": "O=C(O)c1cc(O)c2ccccc2c1O", "AC50": "73.7 µM (active)"}, {"smiles": "Oc1ccc(-c2ccccc2)c(Cl)c1", "outcome": "inactive"}, {"smiles": "CCCCCCCCCCCC(=O)N(C)CC(=O)O", "outcome": "inactive"}, {"smiles": "Fc1ccc(Br)cc1", "outcome": "inactive"}, {"smiles": "COc1ccc(-c2coc3cc(O)cc(O)c3c2=O)cc1", "outcome": "inactive"}, {"smiles": "CCC1COC(=O)O1", "note": "(stereo not given)", "outcome": "inactive"}, {"smiles": "C[Si]1(C)O[Si](C)(C)O[Si](C)(C)O[Si](C)(C)O[Si](C)(C)O1", "outcome": "inactive"}, {"smiles": "CCCCCCCCCCCCCCCCCCOS(=O)(=O)O", "outcome": "inactive"}]}]}
